From the supplement of paper PMC9135407
Values joined by “and” are separate entries in the source; they are usually repeats but may differ in a detail not shown here. Equal entries are not always repeated. Structures can show the parent of a compound that is named as a salt. The whole screen tested about 5,800 compounds, of which about 620 (11%) showed activity. What follows is part of a selection rich in actives, with near analogues and random picks from the rest. Values without a mark were called inactive.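 The calls were made as follows: active = score above a cut-off or among the top three wells of a plate; in these data no inactive exceeds 0.85.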

System: primary human hepatic stellate cells (donor 1)
Assay: scaled lipid accumulation score (0 = DMSO-like, 1 = nortriptyline-like); higher = stronger HSC inactivation (lipid re-accumulation), active = hit call of the paper
Conditions: 48 h
[1] = library stock concentration: 3.33 mM
[2] = library stock concentration: 1 mM
[3] = library stock concentration: 10 mM

CCCC(=O)Oc1ccc2[nH]c(C(=O)c3cc4ccccc4[nH]3)cc2c1 [PDGF Receptor Tyrosine Kinase Inhibitor II]
scaled lipid accumulation score [1]: ≤ 0

CC(C)(C)OC(=O)N1CCC(OCc2nc(-c3ccncc3)no2)CC1
scaled lipid accumulation score [2]: 0.013

N#Cc1ccc(NCCNCC(=O)N2CCC[C@H]2C#N)nc1 [NVP DPP 728 dihydrochloride]
scaled lipid accumulation score [3]: ≤ 0

CN1CC[C@]23c4ccccc4N[C@H]1[C@]21CCN(C)[C@H]3Nc2ccccc21 [Calycanthine]
scaled lipid accumulation score: 0.246

CCCC/C=C\CCCCCCCC(=O)OC [Myristoleic Acid methyl ester]
scaled lipid accumulation score [2]: ≤ 0

Cn1cnc(=N)c2[nH]cnc21 [3-Methyladenine]
scaled lipid accumulation score [1]: ≤ 0
scaled lipid accumulation score [3]: ≤ 0

CCCCC/C=C\C\C=C/C=C/C=C/[C@@H](SC[C@H](NC(=O)CC[C@H](N)C(=O)O)C(=O)NCC(=O)O)[C@@H](O)CCCC(=O)O [Leukotriene C4]
scaled lipid accumulation score (library stock concentration: 100 uM): ≤ -0.021

Fc1ccc(C(OCCCc2cnc[nH]2)c2ccc(F)cc2)cc1
scaled lipid accumulation score [3]: 0.81

Cc1nc2c(c(=O)[nH]1)CSCC2
scaled lipid accumulation score [3]: ≤ -0.001

CCCCC/C=C\C/C=C\C/C=C\C/C=C\CCCC(=O)O[C@H](COCCCCCCCCCCCCCCCC)COP(=O)([O-])OCC[N+](C)(C)C [Arachidonoyl-PAF]
scaled lipid accumulation score [2]: ≤ -0.021

CN1C(=O)/C(=C2\Nc3ccccc3\C2=N\O)c2ccc(Br)cc21 [GSK-3 Inhibitor IX, Control, MeBIO]
scaled lipid accumulation score [1]: 1.07 (active)

O=C1Cc2c([nH]c3ccc(Br)cc23)-c2ccccc2N1 [Kenpaullone]
scaled lipid accumulation score [2]: ≤ 0
scaled lipid accumulation score [1]: ≤ 0
scaled lipid accumulation score [3]: ≤ -0.055 and 0.348

COC(=O)C(N)CS (configuration not stated) [Mecysteine hydrochloride]
scaled lipid accumulation score [3]: ≤ 0

O=C(O)CCC/C=C\C[C@@H]1[C@@H](/C=C/[C@@H](O)C2Cc3ccccc3C2)[C@@H](F)C[C@@H]1O
scaled lipid accumulation score [2]: ≤ 0

CC(=O)OCC1=C(C(=O)O)N2C(=O)[C@@H](NC(=O)CSc3ccncc3)[C@H]2SC1 [Cephapirin sodium]
scaled lipid accumulation score (library stock concentration: 4.5 mM): ≤ -0.001
scaled lipid accumulation score [3]: ≤ 0

CCOC(=O)c1ccc(N=Nc2ccc(O)c(CC(=O)O)c2)cc1
scaled lipid accumulation score [2]: ≤ 0

CC#CCC(C)[C@H](O)/C=C/[C@@H]1[C@H]2C/C(=C/CCCC(=O)O)C[C@H]2C[C@H]1O (stereo partly drawn) [5-cis Iloprost]
scaled lipid accumulation score [2]: 0.135

CCCCC[C@H](O)/C=C/[C@@H]1[C@H]2C/C=C\CCCC(=O)O[C@H]2C[C@H]1O [Prostaglandin F2.alpha. 1,9-lactone]
scaled lipid accumulation score [2]: ≤ 0
